Experimental findings from PubChem BioAssay AID1233 (SRMLSC, 2008) are described below.

Potency and affinity values are given separately. The source made the active and inactive calls.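 Rule for the calls: active = a dose-response curve fit returns a half-maximal inhibitory concentration, extrapolated values included; inactive = the fit returns no such concentration.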 Residues, ends and D or L forms follow the SMILES beside them.

In the assay the target is HMG-CoA reductase [Enterococcus faecalis] (UniProt Q9FD70). The assay can be described thus: inhibitors of E. faecalis class II HMGR, confirmation, biochemical, Enterococcus faecalis (AID 1233). Conditions: purified E. faecalis HMGR, NADPH absorbance 340 nm kinetics; series mostly up to 100 µM.
Turning to `CCc1ccc(NC(=O)C(C)OC(=O)c2c(C)nn(Cc3ccccc3)c2Cl)cc1` (stereo unspecified), the molecule was called inactive.

For `CCN(CCNc1ccc([N+](=O)[O-])c2cccnc12)S(=O)(=O)c1ccccc1`, the molecule was called inactive. Under `COc1ccc(C(=O)C2CCCN(Cc3cnc(C)s3)C2)c(OC)c1` (stereo unspecified) stands “inactive”. Turning to `CCN1CCN(C(=O)Cc2ccccc2OC)CC1`, the outcome was inactive. `CC(C)Oc1cccc(NC(=O)c2cccn(Cc3ccc4c(c3)OC(F)(F)O4)c2=O)c1`: the result was inactive. Take `COc1ccc(C[C@@H]2c3cc(O)c(OC)cc3CCN2C)cc1O`: the molecule was called inactive. In the case of `CC(C)C[C@H](NC(=O)[C@@H]1CCCN1C(=O)[C@@H](N)Cc1ccc(O)cc1)C(=O)NCC(N)=O` (H-YPLG-NH2) it was “inactive”. In the case of `O=C(O)[C@@H]1C[C@H]1[C@@H](NP(=O)(c1ccccc1)c1ccccc1)c1ccccc1` it was “inactive”.

As to `Cc1c(P(=S)(c2ccccc2)c2ccccc2)[n+]2ccccc2n1C`, the call was inactive.

As to `CC1(C)C(C(=O)NCc2ccco2)C1(C)C`, the outcome was inactive. Under `COc1ccc(NC(=O)c2c(C)nn(Cc3ccccc3Cl)c2Cl)cc1Cl` stands “inactive”; under `O=[N+]([O-])/C(Cl)=C1\NCCN1Cc1ccc(Cl)nc1`, “inactive”. Turning to `CCCn1cc(C(=O)O)cn1`, the call was inactive. Turning to `COc1ccc(CCn2c(O)c(C=NCCCn3ccnc3)c(=O)[nH]c2=O)cc1OC`, the call was inactive. Take `OC(Cn1c2ccccc2c2ccccc21)C[n+]1cccc2ccccc21` (stereo unspecified): the result was inactive.

Take `CCCCC(CC)CNCC(O)c1ccccc1` (stereo unspecified): the molecule was called inactive.
